Screening results deposited in PubChem by several laboratories.
AI-2 QS mod: Vibrio harveyi AI-2 quorum sensing modulators, primary screen, JMH597 strain, luminescence/OD600 ratio | 300,000 tested, 0.4% active | activity change, % at 7.5 µM | AID 2094, 2009 | Vibrio harveyi JMH597 AI-2 luminescence/OD600 ratio, 9 h; stronger effect = lower value; strain lacks LuxN and CqsS sensors; 0 = neutral-control median; in the data active = activity change below about -75%, passing the limit was not always enough; inconclusive = no clear call, values can overlap the other calls;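 note: luminescence divided by OD600 gain over 9 h not by final OD600 alone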
ARNT-TACC3 inh: disruptors of ARNT/TACC3 protein interaction, primary screen, biochemical, AlphaScreen, single concentration; Transforming acidic coiled-coil-containing protein 3 (Homo sapiens), Q9Y6A5; AID 623870, 2012; AlphaScreen His-ARNT PAS-B/GST-TACC3 binding, luminescence; TACC3 fragment carries E629A point mutation; 390,000 tested, 0.66% active; inhibition, % at 9.99 µM;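 active = mean inhibition of replicates at least 50% and at least half of replicates each reaching 50%; inconclusive = half or more replicates reach 50% but mean below 50%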;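 note: 0% = complete ARNT plus TACC3 wells and 100% = ARNT alone without TACC3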
sPLA2-III inh: human group III sPLA2 inhibitors, primary screen, biochemical, QFRET, BODIPY PC-A2 liposome substrate. 370,000 tested, 0.56% active. inhibition, % at 12.2 µM. AID 743126, 2013. QFRET BODIPY PC-A2 liposome hydrolysis, fluorescence;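 active = inhibition above mean plus 3 SD of compounds lying within the high and low control bounds, cut at about 19% in these data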;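 note: 0% = median of test compound wells and 100% = no enzyme DMSO wells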
Target sequence (Q9NZ20 whole entry, looked up): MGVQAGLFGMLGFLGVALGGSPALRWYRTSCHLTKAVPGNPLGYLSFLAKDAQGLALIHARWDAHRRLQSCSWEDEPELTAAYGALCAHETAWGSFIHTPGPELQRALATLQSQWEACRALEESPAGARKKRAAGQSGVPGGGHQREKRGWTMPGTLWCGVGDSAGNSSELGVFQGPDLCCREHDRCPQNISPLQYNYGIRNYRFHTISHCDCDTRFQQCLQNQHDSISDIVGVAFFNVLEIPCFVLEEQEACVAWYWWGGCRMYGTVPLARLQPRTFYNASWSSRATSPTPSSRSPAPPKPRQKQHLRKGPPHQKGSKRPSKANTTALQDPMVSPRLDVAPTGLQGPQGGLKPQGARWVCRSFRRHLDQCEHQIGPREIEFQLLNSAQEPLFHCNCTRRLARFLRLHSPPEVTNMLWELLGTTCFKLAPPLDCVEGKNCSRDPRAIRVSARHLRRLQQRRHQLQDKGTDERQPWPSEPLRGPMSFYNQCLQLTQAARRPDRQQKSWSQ
Rin1 Abl inh: inhibitors of Rin1-Abl protein binding, primary screen, biochemical, TR-FRET. inhibition, % at 7.35 µM. AID 588664, 2011. 360,000 tested, 0.4% active; in the data active = inhibition above about 5%, passing the limit was not always enough
JMH597 growth rt: Vibrio harveyi growth inhibition, confirmation, counter-screen for AI-2 quorum sensing project, JMH597 strain, OD600 absorbance; shares compounds with AI-2 QS mod; 9 h; lacks LuxN and CqsS sensors; growth inhibition, % at 7.5 µM; 750 tested, 1% active; AID 2726, 2010;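 active = every replicate shows growth inhibition above 50%; inconclusive = at least half, but not all, replicates pass that cutoff; inactive = fewer than half of replicates pass it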
BB721 lum counter: luminescence inhibition in constitutive-on V. harveyi, confirmation, counter-screen for LuxS inhibitor project, strain BB721, luminescence readout; shares compounds with AI-2 QS mod; Vibrio harveyi BB721 luminescence, 9 h; inhibition, % at 7.5 µM; 750 tested, 95% active;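 active = inhibition above about 80% in every replicate, not just on average, limit read from the data; inconclusive = at least half of replicates past the limit, but not all; inactive = fewer than half of replicates past the limit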
BB721 growth: growth inhibition of V. harveyi BB721, confirmation, cytotoxicity control for AI-2 quorum sensing inhibitors, strain BB721, absorbance OD600; shares compounds with AI-2 QS mod; Vibrio harveyi BB721 growth, 9 h; growth inhibition, % at 7.5 µM; 750 tested, 3% active; AID 2728, 2010;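 active = every replicate shows growth inhibition above 50%; inconclusive = at least half but not all replicates above 50% inhibition; inactive = under half of replicates above 50% inhibition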
JMH597 AI-2 mod: Vibrio harveyi AI-2 signaling luminescence modulation – JMH597 strain, confirmation | shares compounds with AI-2 QS mod | Vibrio harveyi JMH597 AI-2 quorum sensing luminescence, 9 h; luxN and CqsS knockout, AI-2 only | inhibition, % at 7.5 µM | 750 tested, 97% active;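 active = every replicate shows more than 75% inhibition of signal versus neutral control wells; inconclusive = half to three quarters of replicates exceed 75% inhibition; inactive = fewer than half of replicates exceed 75% inhibition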
* hit, by the source's call. Rows were chosen to be rich in hits. Some 1.5% of all compounds tested hit in one or more screens of this group.

Screening O=C1COc2ccc(S(=O)(=O)N3CCCC3)cc2N1 returned AI-2 QS mod 29.8, ARNT-TACC3 inh -6.3, sPLA2-III inh -0.4 and Rin1 Abl inh 1.3.
`C[C@@H]1CN([C@@H](C)CO)S(=O)(=O)c2ccc(C#CC3(O)CCCC3)cc2O[C@@H]1CN(C)C(=O)Cc1ccncc1` gave ARNT-TACC3 inh 1.5.
For CCCCNC(=O)C1CCN(Cc2ccc(OCc3ccccc3)cc2)CC1 the results were AI-2 QS mod 10.4, ARNT-TACC3 inh 2.5, sPLA2-III inh -11.5 and Rin1 Abl inh 6.5.
For Cn1nc([N+](=O)[O-])nc1Sc1cccc2cccnc12 the results were AI-2 QS mod 45.9, ARNT-TACC3 inh 63.3*, sPLA2-III inh 4.3 and Rin1 Abl inh -2.3.
Screening Cc1ccc(NC(=O)C2CCN(S(=O)(=O)c3cccnc3)CC2)cc1C returned AI-2 QS mod -88.8*, ARNT-TACC3 inh -29.3, sPLA2-III inh -4.3, Rin1 Abl inh 3.0, JMH597 growth rt 19.5, BB721 lum counter 94.7*, BB721 growth 17.8 and JMH597 AI-2 mod 96.2*.
For CC(=O)Nc1ccc(C(=O)OCc2ccc(F)cc2)cc1 the results were AI-2 QS mod -83.2*, ARNT-TACC3 inh -0.2, sPLA2-III inh -0.1, Rin1 Abl inh -0.5, JMH597 growth rt 10.9, BB721 lum counter 93.1*, BB721 growth 31.0 and JMH597 AI-2 mod 92.3*.
`Cc1ccc(CC(=O)O/N=C(\N)c2ccccn2)cc1` gave AI-2 QS mod -84.5*, ARNT-TACC3 inh -0.4, sPLA2-III inh 2.1, Rin1 Abl inh -1.6, JMH597 growth rt 25.0, BB721 lum counter 87.4*, BB721 growth 22.4 and JMH597 AI-2 mod 90.9*.
COCCNC(=O)C[C@H]1CC[C@@H]2[C@H](COc3ccc(NC(=O)C4CCOCC4)cc3C(=O)N2C)O1 was read as ARNT-TACC3 inh -2.8.
For O=C(NCc1ccccc1Cl)C(=O)c1c[nH]c2ccccc12 the results were AI-2 QS mod -82.7*, sPLA2-III inh 8.2, Rin1 Abl inh 1.2, JMH597 growth rt -14.6, BB721 lum counter 93.5*, BB721 growth 15.5 and JMH597 AI-2 mod 94.5*.
`C[C@H](CO)N1C[C@H](C)[C@H](CN(C)C(=O)NC2CCCCC2)OCCCC[C@H](C)Oc2ccc(NS(C)(=O)=O)cc2C1=O` gave ARNT-TACC3 inh -8.2.
COc1ccccc1/C=C/C=N/n1c(-c2ccccn2)n[nH]c1=S was read as AI-2 QS mod 22.0, ARNT-TACC3 inh 65.5*, sPLA2-III inh 1.9 and Rin1 Abl inh -1.0.
`Cc1ccc(C(=O)OCC(=O)c2c[nH]c3ccccc23)cc1` gave AI-2 QS mod -78.8*, sPLA2-III inh -6.2, Rin1 Abl inh 1.6, JMH597 growth rt 1.3, BB721 lum counter 77.1*, BB721 growth 13.5 and JMH597 AI-2 mod 85.6*.
Screening O=C(C[C@@H]1C[C@@H]2c3cc(NC(=O)c4cccnc4)ccc3O[C@@H]2[C@H](CO)O1)NC1CCCCC1 returned ARNT-TACC3 inh -2.3.
CC(C)(C)C(=O)Cn1nnc(-c2ccc(C(F)(F)F)cc2)n1 was read as AI-2 QS mod -79.6*, ARNT-TACC3 inh -5.4, sPLA2-III inh -58.8, Rin1 Abl inh 2.1, JMH597 growth rt -30.4, BB721 lum counter 90.1*, BB721 growth -0.7 and JMH597 AI-2 mod 93.1*.
For CN(C)CC(=O)N[C@H]1CC[C@H](CCn2cc(C3CC3)nn2)O[C@@H]1CO the results were ARNT-TACC3 inh 3.6.
`COC(=O)c1cccc(NC(=S)NCc2ccc(Cl)cc2)c1` gave AI-2 QS mod -83.0*, ARNT-TACC3 inh -6.0, sPLA2-III inh -33.4, Rin1 Abl inh -0.6, JMH597 growth rt -23.9, BB721 lum counter 89.8*, BB721 growth 2.5 and JMH597 AI-2 mod 91.8*.
Screening C[C@H]1CN([C@@H](C)CO)C(=O)c2cc(NC(=O)CCN3CCOCC3)ccc2O[C@H]1CN(C)CC1CCCCC1 returned ARNT-TACC3 inh 12.6.
Screening CN(C)c1cc[n+](CC(=O)Nc2ccc(Cl)c([N+](=O)[O-])c2)cc1 returned AI-2 QS mod -87.3*, ARNT-TACC3 inh -4.3, sPLA2-III inh 1.3, Rin1 Abl inh -2.4, JMH597 growth rt 3.6, BB721 lum counter 96.3*, BB721 growth -5.3 and JMH597 AI-2 mod 97.2*.
Screening O=C(Cn1nnc(-c2ccccc2)n1)c1ccccc1 returned AI-2 QS mod -94.1*, ARNT-TACC3 inh -4.5, sPLA2-III inh -61.1, Rin1 Abl inh 1.9, JMH597 growth rt 28.3, BB721 lum counter 98.0*, BB721 growth 2.0 and JMH597 AI-2 mod 98.7*.
For CN(C)S(=O)(=O)c1ccc(NC(=S)NC(=O)Cc2ccccc2)cc1 the results were AI-2 QS mod -86.1*, ARNT-TACC3 inh -3.4, sPLA2-III inh -0.1, Rin1 Abl inh 1.7, JMH597 growth rt -1.1, BB721 lum counter 15.6, BB721 growth -128.7 and JMH597 AI-2 mod 24.7.
`Cc1ccccc1S(=O)(=O)N1CC[C@@H]2[C@H]1c1cc(-c3cccc(C#N)c3)ccc1N(C)[C@H]2CO` gave ARNT-TACC3 inh 2.9.
`CN(C)S(=O)(=O)c1ccc(NC(=O)/C=C/c2ccccc2Cl)cc1` gave AI-2 QS mod -93.0*, ARNT-TACC3 inh 32.4, sPLA2-III inh -22.3 and Rin1 Abl inh -4.3.
For COc1cc(/C=N/NC(=O)Cn2cnc3ccccc3c2=O)ccc1O the results were AI-2 QS mod -88.6*, ARNT-TACC3 inh -1.3, sPLA2-III inh 1.4, Rin1 Abl inh -5.6, JMH597 growth rt -7.4, BB721 lum counter 95.4*, BB721 growth -16.7 and JMH597 AI-2 mod 96.6*.
